This is an account of results in PubChem BioAssay (NCI).

Test systems include T-47D breast; BT-549 breast; MDA-MB-435 melanoma; SW-620 colon; MCF7 breast; HCT-116 colon; KM12 colon; HCC-2998 colon.
Common to all, as to test: NCI-60 one-dose screen, 48 h (100 = growth as untreated, 0 = no growth, -100 = all killed)
Conditions in all cases: 10 µM unless noted

Several values for one entry are separate records, joined by “and”; a condition that tells them apart may be missing. Equal entries are not always repeated. Compounds without any hit were thinned out: in the full panel of roughly 83,000, 20% have a hit.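 How to read the values: 0–100, growth inhibition (40 = 60% inhibited); 0, no net growth; -100 to 0, cell death (-40 = 40% of starting cells died; -100 = all dead).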 Activity calls are given as the source filed them. Rule for the calls: active = growth percent below 10; inactive = the rest.

As for `CC(=O)Oc1cc(C)c(OC(C)=O)c(C)c1C`, the growth was 82.2% (inactive) in the assay with T-47D breast; 117% (inactive) in the assay on BT-549 breast; 105% (inactive) in the assay on MDA-MB-435 melanoma; 105% (inactive) in the assay on SW-620 colon; 91.3% (inactive) with MCF7 breast; 112% (inactive) with HCT-116 colon. Also, the growth in the assay on KM12 colon was 101% (inactive).

`O=[N+]([O-])c1ccc(N2CCN=N2)cc1`: the growth was 67.3% (inactive) in the assay with T-47D breast; 85.3% (inactive) with BT-549 breast; 77.5% (inactive) with MDA-MB-435 melanoma; 81.8% (inactive) in the assay on SW-620 colon; 87.5% (inactive) with MCF7 breast; 81.7% (inactive) in the assay on HCT-116 colon. Moreover, the values for the growth in the assay on HCC-2998 colon and with KM12 colon were 107% (inactive) and 77.3% (inactive), respectively.

For `Cc1onc(-c2c(F)cccc2Cl)c1-c1ncc(-c2ccc(Cl)cc2)o1`, the growth was 73.9% (inactive) and 35.8% (inactive) with T-47D breast; 73.8% (inactive) and 40.7% (inactive) with BT-549 breast; 46.8% (inactive) and 37.7% (inactive) in the assay on MDA-MB-435 melanoma; 37.3% (inactive) and 29.4% (inactive) with SW-620 colon; 61.9% (inactive) and 20.5% (inactive) with MCF7 breast; 27.1% (inactive) and 16.6% (inactive) in the assay on HCT-116 colon. Further, the growth in the assay with HCC-2998 colon was 61.2% (inactive) and 56.8% (inactive); in the assay with KM12 colon, 43.4% (inactive) and 34.7% (inactive).

In the case of `COc1cc(C2c3cc4c(cc3C(OC(=O)C[n+]3ccccc3)C3COC(=O)C23)OCO4)cc(OC)c1OC` (centres undefined), the growth was 94.8% (inactive) in the assay on T-47D breast; 19.8% (inactive) in the assay with BT-549 breast; -8.6% (active) with MDA-MB-435 melanoma; 21.3% (inactive) in the assay with SW-620 colon; 5.09% (active) in the assay on HCT-116 colon; 13.3% (inactive) in the assay with HCC-2998 colon. In the assay with KM12 colon, the growth is -8.66% (active).

As for `C#CCOC(=O)C(N)CS` (centres undefined), the growth in the assay on T-47D breast is 119% (inactive); in the assay on BT-549 breast, 108% (inactive); in the assay with MDA-MB-435 melanoma, 96.6% (inactive); in the assay with SW-620 colon, 97.1% (inactive); in the assay with HCT-116 colon, 101% (inactive); in the assay with HCC-2998 colon, 107% (inactive). For the same compound, the growth with KM12 colon is 102% (inactive).

As for `COc1cc(NCCCCCNC(C)C)c2ncccc2c1`, the growth in the assay with T-47D breast was 82.3% (inactive); in the assay with BT-549 breast, 89.1% (inactive); in the assay with MDA-MB-435 melanoma it was 97.8% (inactive) and 106% (inactive); with SW-620 colon, 87.2% (inactive) and 106% (inactive); with HCT-116 colon, 96.9% (inactive) and 90.3% (inactive); in the assay on HCC-2998 colon, 102% (inactive) and 90.2% (inactive). Besides, the growth in the assay on KM12 colon was 91.4% (inactive).

For `O=C(O)C(Cc1ccc(OS(=O)(=O)Cc2ccccc2)cc1)NS(=O)(=O)Cc1ccccc1` (centres undefined), the growth in the assay on T-47D breast is 101% (inactive) and 99.9% (inactive); with BT-549 breast, 104% (inactive) and 106% (inactive); in the assay on MDA-MB-435 melanoma it was 98.7% (inactive) and 111% (inactive); in the assay with SW-620 colon it was 105% (inactive); in the assay on MCF7 breast, 91.4% (inactive) and 98.4% (inactive); with HCT-116 colon, 105% (inactive) and 109% (inactive). In addition, the growth in the assay on KM12 colon was 101% (inactive) and 106% (inactive).

As to `CNc1ccc(O)cc1`, the growth in the assay on T-47D breast was 108% (inactive) and 101% (inactive); with BT-549 breast, 107% (inactive) and 103% (inactive); with MDA-MB-435 melanoma, 107% (inactive) and 101% (inactive); in the assay on SW-620 colon, 103% (inactive) and 89.9% (inactive); in the assay on MCF7 breast it was 94.9% (inactive) and 110% (inactive); with HCT-116 colon, 108% (inactive) and 97.3% (inactive). Besides, the growth in the assay with KM12 colon is 112% (inactive) and 91.3% (inactive).

As for `Clc1ccc(/C=C/c2ccc3ccccc3n2)cc1`, the growth in the assay with T-47D breast was 18.6% (inactive) and 65.6% (inactive) and 52.5% (inactive); in the assay with BT-549 breast, 58.7% (inactive) and 107% (inactive) and 94.8% (inactive); in the assay on MDA-MB-435 melanoma, -38.5% (active) and 85.2% (inactive) and 92.6% (inactive); in the assay with SW-620 colon, 22.8% (inactive) and 108% (inactive) and 97.1% (inactive); in the assay with HCT-116 colon, 18.5% (inactive) and 77% (inactive) and 63.4% (inactive); in the assay on HCC-2998 colon, 7.83% (active) and 104% (inactive) and 91.5% (inactive). Also, the growth in the assay on KM12 colon was 16.3% (inactive) and 97% (inactive) and 94.7% (inactive).

`N#CC1c2ccccc2C=CN1C(=O)c1ccccc1` (centres undefined): the growth with T-47D breast was 106% (inactive) and 103% (inactive); in the assay with BT-549 breast, 115% (inactive) and 139% (inactive); in the assay on MDA-MB-435 melanoma, 98.7% (inactive) and 87.8% (inactive); in the assay with SW-620 colon it was 94.8% (inactive) and 103% (inactive); with MCF7 breast, 93.1% (inactive) and 114% (inactive); in the assay with HCT-116 colon it was 107% (inactive) and 92% (inactive). For the same compound, in the assay with KM12 colon, the growth is 107% (inactive) and 91.5% (inactive).

Consider `CCCCCc1cc[n+](CC(=O)c2ccccc2)cc1`, for which the growth in the assay on T-47D breast was 95.4% (inactive) and 101% (inactive); in the assay with BT-549 breast, 95.9% (inactive); with MDA-MB-435 melanoma, 105% (inactive); in the assay on SW-620 colon, 96.7% (inactive) and 104% (inactive); with HCT-116 colon, 95.3% (inactive) and 91.9% (inactive); in the assay with HCC-2998 colon, 105% (inactive). Moreover, the growth with KM12 colon was 102% (inactive) and 104% (inactive).

Regarding `O=C(N=C1C(=O)C2(CCCCC2)C2(N=C(c3ccccc3)OC2=O)C12CCCCC2)c1ccccc1` (centres undefined), the growth is 35.7% (inactive) with T-47D breast; 86.9% (inactive) in the assay with BT-549 breast; 89.1% (inactive) with MDA-MB-435 melanoma; 71.5% (inactive) in the assay on SW-620 colon; 51.3% (inactive) in the assay on MCF7 breast; 39.5% (inactive) with HCT-116 colon. Also, the growth with KM12 colon was 55.6% (inactive).

Regarding `CC(C)(C)C1=CC(=O)C(C(C)(C)C)=CC1=O`, the growth in the assay on T-47D breast is 79.2% (inactive) and 112% (inactive); in the assay with BT-549 breast it was 91.7% (inactive) and 110% (inactive); in the assay on MDA-MB-435 melanoma, 97.8% (inactive) and 110% (inactive); in the assay on SW-620 colon, 106% (inactive) and 104% (inactive); with HCT-116 colon, 88.5% (inactive) and 105% (inactive); in the assay on KM12 colon, 110% (inactive).

As to `Cc1cc(NC(=O)NC(=O)c2ccccc2N(C)C)ccc1Oc1ncc(Br)cn1`, the growth was 36.2% (inactive) and 52.2% (inactive) in the assay with T-47D breast; 17.5% (inactive) and 39.1% (inactive) in the assay on BT-549 breast; -27.4% (active) and 6.67% (active) in the assay on MDA-MB-435 melanoma; 28.4% (inactive) and 33.9% (inactive) in the assay with SW-620 colon; 16.5% (inactive) and 16.9% (inactive) in the assay with MCF7 breast; 17% (inactive) and 21.8% (inactive) in the assay on HCT-116 colon. Further, in the assay with KM12 colon, the growth was 15.3% (inactive) and 32.1% (inactive).
